# CYP2C19 inh: inhibitors of human CYP2C19; CYP2C19 Supersomes, luciferin-H EGE luminescence, 30 min; 21% of 96,000 active; inhibition, % at 5 µM;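 active = CYP2C19 inhibition above a set limit at 5 µM in the primary screen, cut at about 50% in these data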
# Target sequence (P33261 whole entry, looked up): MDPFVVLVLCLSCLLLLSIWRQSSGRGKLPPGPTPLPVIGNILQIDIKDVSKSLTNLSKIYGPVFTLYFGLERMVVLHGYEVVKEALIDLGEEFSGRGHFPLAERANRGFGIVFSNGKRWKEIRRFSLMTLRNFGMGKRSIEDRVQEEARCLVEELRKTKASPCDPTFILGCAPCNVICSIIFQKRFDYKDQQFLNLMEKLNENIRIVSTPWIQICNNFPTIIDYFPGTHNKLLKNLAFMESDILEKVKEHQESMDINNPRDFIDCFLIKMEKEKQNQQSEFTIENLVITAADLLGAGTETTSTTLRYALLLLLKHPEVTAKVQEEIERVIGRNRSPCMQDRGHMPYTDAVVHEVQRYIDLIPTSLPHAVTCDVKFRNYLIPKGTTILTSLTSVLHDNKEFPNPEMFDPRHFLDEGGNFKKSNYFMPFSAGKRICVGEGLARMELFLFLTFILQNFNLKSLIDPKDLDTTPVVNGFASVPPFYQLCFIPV
# CYP2C9 inh: blocks human cytochrome P450 2C9; CYP2C9 Supersomes, luciferin-H conversion, luminescence; inhibition, % at 5 µM; 20% of 96,000 active;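 active = blocking of liver enzyme CYP2C9 beyond about 50% at 5 µM, limit read from the data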
# CYP2C9 activ: CYP2C9 (human) activation. P11712. recombinant CYP2C9, luciferin-H conversion, luminescence; hits give high values; factor 1 = untreated enzyme, 0 = blocked. activation factor at 5 µM. 1.4% of 96,000 active. AID 1024;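 active = activation factor of 2 or more for CYP2C9 at a 5 µM dose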
# CYP2C19 act: increases human CYP2C19 enzyme activity | recombinant CYP2C19, luciferin-H EGE luminescence; hits give high values; 0 = fully inhibited enzyme, 1 = untreated enzyme | 96,000 tested, under 10 active | activation factor at 5 µM | P33261;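 active = activation factor of at least 2 at 5 µM in the primary screen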
# A number is an active result; - = inactive. The list is not random: actives were taken first. Their share in the collection is about 31%.
SMILES,CYP2C19 inh,CYP2C9 inh,CYP2C9 activ,CYP2C19 act
Cc1ccc(-n2c(SCC(N)=O)nnc2-c2ccc(S(=O)(=O)N3CCCCC3)cc2)c(C)c1,-,82.0,-,-
O=C(Nc1ccccc1C(=O)NCc1ccco1)c1ccccc1,54,74,-,-
CCOC(=O)c1[nH]c2c(c1C)C(=O)CC(c1ccc(OCC)c(OC)c1)C2 (configuration not stated),76.0,90.3,-,-
COc1ccccc1C(=O)N(Cc1nc(-c2ccc(Cl)cc2)no1)C(C)C,64,-,-,-
COc1ccc(-c2cc(C3CCN(c4ccc(C(C)=O)cc4[N+](=O)[O-])CC3)[nH]n2)cc1,84,65,-,-
COc1cccc(CN(CC(=O)NC2CCCC2)C(=O)Cn2nnc(-c3cccs3)n2)c1,66,97,-,-
Cc1sc2nc(C(C)C)nc(SCC(=O)N3CCN(C(=O)c4ccco4)CC3)c2c1C,79.6,92.0,-,-
CCCCN1C(=O)NC(NC(=O)c2ccco2)(C(F)(F)F)C1=O (configuration not stated),-,-,-,-
CN1CCN(Cc2c(C#N)c3ccccc3n2C)CC1,-,-,-,-
CCOC(=O)C1=C(c2ccccc2)N=C2SCC(=O)N2C1c1cccc(OC)c1 (configuration not stated),87,54,-,-
COc1ccc(NC(=O)CSc2nc(C)cc(C(F)(F)F)n2)cc1,65,-,-,-
O=C(Cn1ncc2c1-c1ccccc1OC2)Nc1cccc(Cl)c1,56,-,-,-
Cc1sc(NC(=O)c2ccco2)nc1-c1ccccc1,55.0,81.0,-,-
O=C(O)CN(c1ccc2c(c1)OCCO2)S(=O)(=O)c1ccccc1,-,-,-,-
COc1cc2c(cc1OC)CN(C(=O)CCCN1C(=O)c3ccccc3C1=O)CC2,-,-,-,-
COc1ccc(OC)c(-c2cc(C(=O)NCCN3CCOCC3)no2)c1,-,-,-,-
Cn1c(SCC(=O)NCc2ccccc2)nnc1-c1ccc(NC(=O)CCc2ccccc2)cc1,-,-,-,-
COc1ccc(Br)cc1C(=O)Nc1ccc(N2CCN(S(C)(=O)=O)CC2)cc1,-,-,2,-
CCCC(C(=O)NC1CCCC1)N(Cc1ccc2c(c1)OCO2)C(=O)c1snc(C(N)=O)c1N (configuration not stated),97,83,-,-
CCSc1cc(C)nc2ncnn12,-,-,-,-
Cc1cc(C)n(-c2cc(-n3nc(C)cc3C)ncn2)n1,-,-,-,-
O=C(C1CCN(S(=O)(=O)c2cccc3cccnc23)CC1)N1CCN(C2CCCCC2)CC1,-,-,-,-
Cc1cc(C)n(-c2ccc(C(=O)OCC(=O)c3ccc(Br)s3)cc2)n1,77,90,-,-
NC1=NC(c2cccc(O)c2)n2c(nc3ccccc32)N1 (configuration not stated),-,-,-,-
CCOC(=O)CC(=O)CSc1nnc2sc3ccccc3n12,-,-,2.3,-
SMILES,CYP2C19 inh,CYP2C9 inh,CYP2C9 activ,CYP2C19 act
Cc1ccc(Nc2c(-c3ccc(C)o3)nc3cnccn23)cc1,57.3,-,-,-
O=C(CSc1ncn[nH]1)N1N=C2/C(=C/c3ccco3)CCCC2C1c1ccco1 (configuration not stated),88,94,-,-
CCOC(=O)c1ccccc1Oc1c(F)c(F)nc(NCCO)c1F,62,51,-,-
COc1ccc(NC(=O)CN(c2ccc(C(C)C)cc2)S(=O)(=O)c2c(C)noc2C)cc1OC,52,-,-,-
CC(=O)C1=C(C)Nc2ncnn2C1c1ccc(Cl)cc1Cl (configuration not stated),68,-,-,-
Cc1ccc(C)c(-n2c(SCC(=O)Nc3nonc3C)nnc2-c2ccoc2C)c1,-,82,-,-
CCC(C)n1c(C)nc2c(c1=O)c1nc3ccccc3nc1n2-c1ccc2c(c1)OCCO2 (configuration not stated),-,-,-,-
COC(=O)[C@H](C)NC(=O)NC1CCN(Cc2ccccc2)CC1,-,-,-,-
O=C(NC1CCCCC1)c1cccnc1C(=O)O,-,-,-,-
C=CCNC(=S)NNC(=O)C(CCC(C)C)CC(C)O (configuration not stated),-,-,-,-
O=C(COc1ccccc1)Nc1ccccc1N1CCN(c2ccccc2)CC1,-,56,-,-
COc1ccc(C(=O)N(Cc2nc(-c3ccc(C)cc3)no2)C(C)C)cc1OC,55,58,-,-
CCOC(=O)N1CCN(c2nc3ccccc3nc2C(C#N)C(=O)NCCc2ccccc2)CC1 (configuration not stated),65.0,72.6,-,-
O=C(CCSc1ccccc1)Nc1nc2c(s1)COc1ccccc1-2,-,-,-,-
O=C(c1ccc(N2C(=O)CCC2=O)cc1)N1CCN(c2ccccc2)CC1,-,-,-,-
Cn1c(=O)c2cc(S(=O)(=O)NCCC(=O)NCCC3=CCCCC3)ccc2n(C)c1=O,-,-,-,-
O=C(Nn1c(=S)[nH]c2ccccc2c1=O)c1ccncc1,85.3,-,-,-
Cc1ccc(S(=O)(=O)N/N=C/c2cc(Br)c(C)o2)cc1,-,97,-,-
CCCCN(CC)S(=O)(=O)c1ccc(C(=O)Nc2nnc(COC)o2)cc1,-,64,-,-
CCS(=O)(=O)c1ccc(-c2csc(-c3ccccc3)n2)c(Cl)c1Cl,-,-,-,-
CCN1CCN(C(=O)C2CCN(C(=O)c3cc4sccc4n3CC)CC2)CC1,-,-,-,-
CCCn1nnnc1NCc1cccn1C,-,-,-,-
Nn1c(SCC(=O)Nc2ccc3c(c2)OCO3)nnc1-c1ccccc1,-,51,-,-
CC(/C=C/C=C/c1ccccc1)=N/NC(=O)CNc1ccc(C)cc1,-,-,-,-
CC(C)OCCCNc1ncnc2c1[nH]c1ccccc12,-,-,-,-
SMILES,CYP2C19 inh,CYP2C9 inh,CYP2C9 activ,CYP2C19 act
CCN(CC)C(=O)Oc1ccc(Cl)c2ccccc12,67.2,-,-,-
CCn1c(=O)c(=O)[nH]c2cc(C(=O)N3CCN(c4ccccc4F)CC3)ccc21,-,-,-,-
Cc1ccc(S(=O)(=O)NC2OC(=O)C(Cl)=C2Cl)cc1 (configuration not stated),-,-,-,-
CCOC(=O)C1=C(CNCCc2ccc(Cl)cc2)NC(=O)NC1c1ccc2c(c1)OCO2 (configuration not stated),86,89,-,-
COc1ccc(Cn2nnnc2C(CC(C)C)N2CCN(c3ccccc3)CC2)cc1 (configuration not stated),74,65,-,-
CC(=O)N=c1sc2ccccc2n1C,-,-,-,-
CCCCN(CCCNC(=O)c1ccc2nc(N3CCOCC3)sc2c1)Cc1ccccc1,-,-,-,-
COC(C)(C)[C@]12CC(O)(c3ccccc3)ON1[C@H]1CCCCC1N2O (some centres not stated),-,-,-,-
CN(C(=O)CN1CCC(NC(=O)C2CCCCC2)CC1)C1CCCCC1,-,-,-,-
CCCCOC(=O)Cn1c(=O)n(CC(=O)OCCCC)c2ccccc21,-,50,-,-
c1ccc(-n2nnnc2NC2CCCCC2)cc1,-,-,-,-
Cn1c(C2=C(O)CN(c3ccc4c(c3)OCCO4)C2=N)nc2ccccc21,-,-,-,-

# Assay outcomes as filed in PubChem.
